Source: PubChem (several laboratories)
FAS-TE inh = FAS thioesterase (human) inhibition. P49327. recombinant FAS-TE, OMFH fluorogenic substrate, fluorescence endpoint. inhibition, % at 15 µM. hit rate 0.67% among 360,000. AID 602261;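 active means compounds whose normalised, plate-corrected inhibition of enzyme fluorescence in the single-dose primary screen is 50% or more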;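 further: 0% = DMSO with enzyme and 100% = substrate without enzyme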
MPTP inh = permeability transition pore inhibition | isolated mouse mitochondria, Ca2+ swelling absorbance, 30 min | inhibition, % at 10 µM | hit rate 1.4% among 360,000 | AID 602449;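 active means inhibition of 50% or more, scaled per plate between neutral and stimulator controls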;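 further: 0% = DMSO wells given calcium and 100% = 1 mM EGTA wells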
Myeloid diff 2 = compounds promoting myeloid differentiation; ER-HoxA9 myeloid progenitors, lysozyme-GFP differentiation, flow cytometry; calls only at 10 µM; hit rate 1% among 360,000;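 active means normalized GFP-positive differentiation at or above the plate's own cutoff, the solvent-only control mean plus 3 SD; inconclusive means no clear call, values can overlap the other calls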;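 further: cells exposed to compound for four days before flow analysis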
rCAG binder = molecules binding r(CAG) RNA repeats; inhibition, % at 3 µM; hit rate 1.3% among 370,000; r(CAG) RNA repeat, TO-PRO-1 dye displacement fluorescence;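 active means inhibition above the plate cutoff, the mean of all test compounds on that plate plus 3 SD, cut at about 35% in these data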;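 further: 0% = DMSO alone and 100% = 100 µM mitoxantrone as full dye displacement; higher means more dye released from RNA so lower well fluorescence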
NR3A LBD binder = modulators (binders) of human NR3A ligand-binding domain. hit rate 2.5% among 340,000. NR3A LBD differential scanning fluorimetry, Tm shift; 0% = protein alone, 100% = glycine-bound protein. Tm shift relative to glycine control, % at 25 µM. AID 1259313;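 active means melting temperature shift of at least 10% of the positive control shift, at one fixed dose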
Starred values were filed as active, the others as inactive; i = inactive; ? = inconclusive; nt = not tested or not shown; + = active, no number. Shown are actives, neighbours in structure and some others; about 5.7% of the full set was active somewhere.

SMILES	FAS-TE inh	MPTP inh	Myeloid diff 2	rCAG binder	NR3A LBD binder
Nc1nc(-c2cccs2)c(CC(=O)O)s1	-9.6	-0.3	i	5.7	-0.2
CC(=NNC(N)=S)c1ccc2cc3c(cc2c1)OCO3	-1.8	-0.7	nt	5.8	nt
CCOc1ccc(C2C(C(=O)c3ccc(C)o3)=C(O)C(=O)N2c2cc(C)on2)cc1OC (stereo not given)	-2.6	-1.6	i	12.9	-1.1
CNc1cc(C)nc(-n2nc(C)cc2C)n1	-5.2	0.0	i	0.3	11.0*
CN[C@H]1C[C@H]2c3[nH]c4c(-c5ccccc5)cccc4c3CCN2C[C@H]1[C@H](C)O	nt	nt	nt	4.8	nt
COc1ccc(C2=NOC(C(=O)NCc3ccco3)C2)cc1 (stereo not given)	-5.7	-0.9	i	4.2	11.2*
CC(/C=N/NC(=O)c1cc(C2CC2)[nH]n1)=C\c1ccccc1	0.4	1.9	i	-1.7	-7.7
CC(=O)c1ccc(NC(=O)CNc2cc(S(=O)(=O)N3CCOCC3)ccc2N2CCCC2)cc1	3.3	-1.7	i	6.7	0.4
COC(=O)[C@]12C[C@H](CC(=O)N3CCN(C(=O)C4CC4)CC3)C(=O)N(Cc3ccccc3)C1=C[C@H](C1CCCC1)O[C@@H]2C	nt	nt	nt	1.2	nt
COc1ccccc1N1CCN(C(=O)c2ccc(N(C)S(=O)(=O)c3ccccc3)cc2)CC1	6.6	-3.1	i	0.4	0.5
CCCN1CCc2c(sc(NC(=O)Cc3ccc(F)cc3)c2C(N)=O)C1	-7.3	-1.2	i	-8.0	-2.0
Cc1c(Cl)cccc1-n1c(SCC(=O)NCc2ccccc2Cl)nnc1-c1ccncc1	-0.8	-2.8	i	-4.2	-2.6
CC(=O)c1ccc2c(c1)C1C=CCC1C(C(=O)O)N2 (stereo not given)	2.0	0.7	i	96.1*	-0.6
CC(C)c1ccccc1NC(=O)COC(=O)CCN1C(=O)/C(=C\C=C\c2ccccc2)SC1=S	12.0	4.0	i	8.5	0.4
Cc1cccc(C)c1OCc1nc2ccccc2c(=O)n1/N=C/c1c[nH]c2ccccc12	11.2	1.8	i	17.8	30.7*
COc1ccc(NC(=O)c2ccc(-c3ccc(OC)cc3)s2)cc1	-10.8	-3.8	i	0.8	22.3*
CCc1nnc(NC(=O)CSc2sc3c(O)cc(=O)[nH]c3c2C#N)s1	-4.4	0.0	nt	56.7*	-2.2
CC(C)OP(=O)(O)C(C)NC(=O)OCc1ccccc1 (stereo not given)	nt	nt	nt	-0.3	nt
Fc1ccccc1NC(=S)NCc1ccc(Cl)cc1	2.6	20.8	i	-1.2	-0.7
O=C(C1CCC(CNc2nc(=S)[nH]c3ccccc23)CC1)N1CCN(c2ccccn2)CC1 (stereo not given)	1.5	3.5	+	1.6	-0.5
CCOc1ccc(CCNC(=O)COC(=O)c2cccs2)cc1OCC	-6.0	0.0	i	-5.8	0.8
NNc1nc2c(Cl)c(Cl)ccc2s1	-11.8	0.9	i	12.2	11.1*
CCOc1ccc(/C=N/n2c(COc3ccccc3)n[nH]c2=S)cc1OC	-1.7	1.7	i	21.6	14.9*
COc1cccc(S(=O)(=O)N2CCN(Cc3ccc4c(c3)OCO4)CC2)c1	14.3	1.5	i	-6.2	14.4*
CC(=O)Nc1ccc(Nc2ccc([N+](=O)[O-])cn2)cc1	22.2	0.2	i	4.5	11.3*
SMILES	FAS-TE inh	MPTP inh	Myeloid diff 2	rCAG binder	NR3A LBD binder
O=C(O)CSCC(=O)Nc1ccc(-c2nc3ccccc3s2)cc1	-23.7	2.5	i	39.4*	1.3
Cc1ccc(Cn2c(C(CO)Nc3nc(-c4ccc(F)cc4)cs3)nc3ccccc32)cc1 (stereo not given)	33.0	2.3	i	4.3	18.7*
O=C(CCc1ccccc1)c1c(O)cc(O)cc1O	3.9	4.9	i	11.9	13.3*
COc1ccccc1C(CNC(=O)c1ccc(NS(=O)(=O)c2ccc(F)c(C)c2)cc1)N(C)C (stereo not given)	-0.8	0.9	i	-3.9	10.2*
CCC(=O)Nc1ccc(Br)cn1	-4.1	-0.5	i	1.9	232.6*
COc1ccc(OCC2CN(Cc3ccccc3)S(=O)(=O)CCO2)cc1 (stereo not given)	nt	nt	nt	5.0	nt
CCN1C(=O)[C@@H]2Cc3c([nH]c4ccccc34)C(c3ccc(OC)cc3)N2C1=S (stereo not given in full)	7.3	2.9	+	nt	-22.4
CC(C)N1CCc2c(sc(NC(=O)c3cc4cc([N+](=O)[O-])ccc4s3)c2C(N)=O)C1	11.9	0.9	?	21.6	10.3*
COc1cc(/C=C/C=C2/CC/C(=C/C=C/c3ccc(O)c(OC)c3)C2=O)ccc1O	-61.7	2.8	nt	80.3*	3.0
CCOc1cc(/C=C2\N=C(SC)SC2=O)cc([N+](=O)[O-])c1OC(C)=O	3.1	22.6	i	nt	4.6
COC(=O)C1=C(C)N(C)C(=NCc2cc(OC)c(OC)c(OC)c2)NC1c1ccc(C(F)(F)F)cc1 (stereo not given)	nt	nt	nt	6.6	nt
CN1[C@@H](Cc2ccccc2)COc2cccc(N3CCCC3)c2S1(=O)=O	nt	nt	nt	2.7	nt
Cc1cccc(N2CCN(C(=O)C(Cc3ccccc3)n3cccc3)CC2)c1C (stereo not given)	30.6	2.2	i	1.6	0.2
COC(=O)c1cc(OC)c(OC)cc1NC(=O)c1c(-c2ccccc2)noc1C	17.4	0.8	+	nt	2.3
O=C(Nc1cc([N+](=O)[O-])ccc1F)C1CC1	1.7	-1.7	i	0.7	-1.3
O=C(CN1C(=O)NC2(CCc3ccccc32)C1=O)NCc1cccc(C(F)(F)F)c1 (stereo not given)	4.1	0.2	i	1.2	11.2*
Cn1c2ccccc2c(=O)c2ccc(NCCc3cccs3)cc21	5.2	0.8	+	13.6	-2.8
COc1ccc(C2CC(c3ccccc3Br)=NN2c2ccc(S(N)(=O)=O)cc2)cc1 (stereo not given)	19.3	1.0	i	12.7	14.3*
Cc1cc(C)nc(SC2=CS(=O)(=O)c3ccccc32)n1	-1.6	1.7	+	-1.8	1.0
COCCN1Cc2cccc(C(=O)Nc3ccc(C)c(C)c3)c2C1=O	3.1	-1.4	i	4.5	7.3
CCCCCCOc1ccc(OCC(O)CN2C(=O)NC(C)(C)C2=O)cc1 (stereo not given)	-9.8	0.6	i	-7.9	13.7*
C=CCn1c(O)c(/C=C2\C=NN=C2c2ccccc2)sc1=S	-65.8	12.4	i	13.7	12.0*
C(=C\c1ccccc1)/C=N/Nc1nc2ccccc2s1	16.9	7.5	i	20.8	-3.7
COc1ccc(NC(=O)c2cc(S(=O)(=O)N3CCCCC3)c[nH]2)cc1Cl	-2.7	-0.8	i	1.7	24.8*
Cn1cc(C(=O)N/N=C/c2ccc([N+](=O)[O-])cc2)c2ccccc21	0.5	4.0	i	3.0	28.2*
COc1cc(CN2C[C@@H](CO)O[C@@H](n3cnc4c(Nc5ccccc5)ncnc43)C2)cc(OC)c1OC	-13.8	0.1	i	0.9	nt
